Data reported in PubChem BioAssay AID720531 (The Scripps Research Institute Molecular Screening Center, 2013).
The whole screen tested about 1,000 compounds, of which about 270 (27%) were called active. Cut-off read from the data, not from the text of the source: active = inhibition above about 14%; inactive = the rest. A selection follows.

These compounds were tested against Methyl-CpG-binding domain protein 2 (Homo sapiens) (UniProt Q9UBB5) (assay: MBD2-DBD methyl-oligonucleotide interaction blockers – biochemical, TR-FRET, DNA-binding domain, human, confirmation (AID 720531)). Details: TR-FRET MBD2-DBD binding to methylated oligonucleotide; at 4.4 µM; hits give high values.
Sequence of Methyl-CpG-binding domain protein 2 (Homo sapiens) (Q9UBB5 whole entry, looked up, the tested form may be a part): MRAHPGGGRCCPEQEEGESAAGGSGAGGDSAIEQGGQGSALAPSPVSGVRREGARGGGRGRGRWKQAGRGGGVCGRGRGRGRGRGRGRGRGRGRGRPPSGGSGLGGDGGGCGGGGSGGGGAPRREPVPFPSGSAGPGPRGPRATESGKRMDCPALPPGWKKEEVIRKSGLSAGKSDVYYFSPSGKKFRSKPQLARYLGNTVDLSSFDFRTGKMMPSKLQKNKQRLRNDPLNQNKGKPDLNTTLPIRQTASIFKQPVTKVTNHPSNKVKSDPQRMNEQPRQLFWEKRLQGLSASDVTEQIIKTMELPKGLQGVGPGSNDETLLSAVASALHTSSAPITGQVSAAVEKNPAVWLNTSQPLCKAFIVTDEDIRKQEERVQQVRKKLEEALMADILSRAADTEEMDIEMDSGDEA

inhibition, active:
C=CCn1c(=S)[nH]c2scc(-c3ccco3)c2c1=O 27.2%
CCN(CC)CCOc1ccc2c(c1)C(=NNC(=O)c1ccccn1)c1cc(OCCN(CC)CC)ccc1-2 112%
O=c1ccc2c(-c3ccccc3S(=O)(=O)O)c3ccc(O)c(O)c3oc-2c1O 94.4%
c1ccc2cc3c(NCCN4CCOCC4)ccnc3cc2c1 25%
COc1ccc2c(c1)c(=Cc1ccc(N(C)C)cc1)c1cc(-c3ccccc3)[n+](C)n12 73%
CN(C)CCNC(=O)c1ccc(Cl)c2cc3ccccc3nc12 68.7%
Brc1ccc(-c2n(-c3ccccn3)c3ccccc3[n+]2-c2ccccn2)cc1 76.4%
C=CC1=C(C(=O)O)N2C(=O)[C@@H](NC(=O)/C(=N\OCC(=O)O)c3csc(N)n3)[C@H]2SC1 104%
Cc1ccccc1NC(=O)CN1C(=O)N/C(=C\c2cccn2-c2cccc(C(=O)O)c2)C1=O 21.2%
Cc1cc(C)c2nc3nc(C)cc(C)c3c(N)c2c1 45.1%
CN(C(=O)COC(=O)c1cc(-c2ccco2)nc2ccccc12)C1CCS(=O)(=O)C1 (stereo not given) 32.3%
COC(=O)c1c(NC(=O)c2ccc(S(=O)(=O)N3CCOCC3)cc2)sc2c1CCN(C(C)C)C2 23.6%
COc1ccc2[nH]c3c(C)c4cc[n+](C)cc4c(C)c3c2c1 109%

inhibition, inactive:
CCOc1cc(N2CCOCC2)c(OCC)cc1NC(=O)c1cc(C)nc2ccccc12 2.46%
C=CCN(C(=O)[C@@H](CCCC)[C@@H](O)c1ccc(Cl)cc1)c1ccccc1 3.23%
COC(=O)c1cccc(NC(=O)c2cccc(N3C(=O)CCC3=O)c2)c1 1.64%
COC(=O)c1ccc(CSc2nncn2N)cc1 1.91%
C=CCN1C(=O)c2ccc(C(=O)N3CCC(C(=O)OCC)CC3)cc2C1=O 4.08%
C=C1c2c(Cl)ccc(O)c2C(O)=C2C(=O)[C@]3(O)C(O)=C(C(N)=O)C(=O)[C@@H](N(C)C)[C@@H]3[C@@H](O)C12 (stereo not given in full) 7.25%
CCOc1cc(-c2noc(CCCC(=O)NC3CCCCC3)n2)ccc1OC 7.12%
COc1ccc(OCc2cc(C(=O)NCC3(C)COC3)no2)c(Cl)c1 -0.36%
COc1ccccc1C(=O)NNC(=O)CCN1C(=O)/C(=C\c2ccccc2)SC1=S 1.72%
Cc1cccc(CN2CCN(C3CN(Cc4cn(Cc5cc(C)cc(C)c5)nn4)S(=O)(=O)C3)CC2)c1 (stereo not given) 1.92%
O=C(CC1CCCCC1)Nc1c2c(nn1-c1ccc(F)cc1)CS(=O)(=O)C2 1.28%
COC(=O)c1ccc2nc(-c3cccc(Br)c3)c(Cc3ccc(OC)cc3C)n2c1 8.39%
CC(C)c1nc(CNC(=O)CC2C(=O)NCCN2Cc2cccc(F)c2F)cs1 (stereo not given) 1.21%
COc1ccc(CNC(=O)c2c[nH]c3c(OC)cc(OC)cc3c2=O)cc1 3.79%
Cc1ccc(C(=O)Nc2ccc3c(c2)OCO3)cc1S(=O)(=O)N1CCCCC1 5.06%
Cc1ccc(Cc2cnc(N)s2)o1 2.75%
Cc1ccc(C)c(NC(=O)c2ccc(OC(=O)c3ccco3)cc2)c1 4.94%
Cc1c(NS(=O)(=O)c2cc(C(=O)NCCc3ccc(F)cc3)cc(Cl)c2Cl)c(=O)n(-c2ccccc2)n1C 3.66%
CNC(=O)C[C@H]1C(=O)N(c2ccc(OC)cc2)C[C@@H]1Cc1ccccc1 2.83%
Cc1ccc(-c2ccnc3nc(Sc4ncc(C(F)(F)F)cc4Cl)nn23)cc1 3.6%
CCOc1ccc(S(=O)(=O)N2CCC(c3ccccc3)CC2)cc1C(=O)O 0.33%
CC(C)Oc1ccc(C2NC(=O)NC2=O)cc1 (stereo not given) 6.62%
CCOC(=O)c1sc(NC(=O)CCN2CCOCC2)c(C(=O)OCC)c1C 1.01%
COc1nc(N(C)C)nc(N2CC(=O)N(CCNS(=O)(=O)c3ccc(C)cc3)C2=N)n1 3.06%
Cc1c(C=O)n(C)n(-c2ccccc2)c1=O 6.3%
COc1ccc(-n2cc(-c3ccccc3)c3c(=S)nc[nH]c32)cc1 3.57%
COC(=O)[C@]12C[C@H](CC(=O)NCCC(C)C)C(=O)N(CCc3ccc(OC)c(OC)c3)C1=C[C@H](C(C)(C)C)O[C@@H]2C 2.11%
COc1ccc(COC[C@H](CC(C)C)N2CCN(C(=O)c3cccc(C(F)(F)F)c3)CCC2=O)cc1 5.45%
CCOC(=O)c1ccc(-n2c(CCC(=O)O)ccc2-c2ccccc2)cc1 -0.54%
Cc1cccc(NC(=O)C[C@H]2CC[C@H]3[C@@H](COc4ccc(NC(=O)Nc5ccccc5)cc4C(=O)N3C)O2)c1 8.99%
Nc1ccccc1C(=O)NC1CCCCNC1=O (stereo not given) 0.65%
COC(=O)c1ccc2nc(C3CCCCC3)c(Cc3cccc(F)c3)n2c1 4.72%
COC(=O)c1cn(C)c2ccc(S(=O)(=O)N3CC(C)CC(C)C3)cc2c1=O (stereo not given) 6.67%
CO/N=C(/CS(=O)(=O)c1ccc(Br)cc1)c1ccc(OC)cc1 3.47%
CCOc1ccc(NC(=O)c2cc(C)nc3ccccc23)cc1 1.13%
CC(=O)c1ccccc1NC(=O)COC(=O)C1COc2ccccc2O1 (stereo not given) -0.13%
CN(C)[C@@H]1C(=O)C(C(N)=O)=C(O)[C@@]2(O)C(=O)C3=C(O)c4c(O)ccc(Cl)c4[C@@H](O)[C@H]3C[C@@H]12 0.76%
CCOC(=O)C1C(=O)OC2(CCCC2)C1C(=O)OCC (stereo not given) 1.9%
CCOc1ccc(N(CC(=O)NCCOc2ccccc2OC)S(=O)(=O)c2ccccc2)cc1 2.61%
CCOC(=O)CCP(=O)(O)C(O)(c1ccccc1)c1ccccc1 5.44%
CCOc1ccc(-n2c(SCC(=O)Nc3ccc(OC)cc3)nc3sc4c(c3c2=O)CCN(C)C4)cc1 4.44%
O=C(c1n[nH]c2c1CCC2)N1CCCC(Nc2cccc(F)c2)C1 (stereo not given) 3.32%
